PubChem BioAssay (NCI)
The panel holds about 83,000 compounds, 20% with a hit somewhere; the sample as a whole holds those more often.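 Step 1: grow cells in 96-well plates. Step 2: add test compound at a single concentration. Step 3: incubate 48 h. Step 4: record percent growth.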 Unmarked numbers belong to inactive results. Activity calls are given as the source filed them. How the source made its calls: active means growth percent below 10; inactive means the rest.

Key:
Assay in all cases: NCI-60 one-dose screen, 48 h (100 = growth as untreated, 0 = no growth, -100 = all killed)
Settings in all cases: 10 µM unless noted
DU-145 prostate = system: DU-145 prostate
K-562 leukemia = system: K-562 leukemia
MALME-3M melanoma = system: MALME-3M melanoma
MDA-MB-231 breast = system: MDA-MB-231 breast
RXF 393 renal = system: RXF 393 renal
SF-268 CNS = system: SF-268 CNS
SF-295 CNS = system: SF-295 CNS
SF-539 CNS = system: SF-539 CNS
UACC-257 melanoma = system: UACC-257 melanoma
M14 melanoma = system: M14 melanoma

SMILES	growth (DU-145 prostate)	growth (K-562 leukemia)	growth (MALME-3M melanoma)	growth (MDA-MB-231 breast)	growth (RXF 393 renal)	growth (SF-268 CNS)	growth (SF-295 CNS)	growth (SF-539 CNS)	growth (UACC-257 melanoma)	growth (M14 melanoma)
O=[N+]([O-])c1ccc(N=Nc2c(O)c(N=Nc3cc([N+](=O)[O-])cc([N+](=O)[O-])c3O)cc(N=Nc3cc(S(=O)(=O)O)cc4cc(S(=O)(=O)O)cc(O)c34)c2O)cc1	108%	77.7%	101%	102%	112%	101%	106%	102%	105%	92.4%
CCn1cc(C(=O)O)c(=O)c2cc(F)c(N3CCN(CC(=O)Nc4ccc(/C(C)=N/OC)cc4)CC3)cc21	104%	92.5%	103%	85.9%	100%	94.1%	92.3%	92.7%	91.3%	99.4%
COc1ccc2[nH]c(=O)c(/C=C/C(=O)c3ccccc3OC)cc2c1	10.8%	4.24% (active)	38.6%	0.317% (active)	-7.9% (active)	9.36% (active)	8.29% (active)	-10% (active)	37.6%	13.8%
O=C1CS/C(=N/c2nnc(-c3ccc(O)cc3)s2)N1	110%	95.6%	101%	109%	125%	108%	93.9%	102%	100%	103%
CCCCc1nc(Cl)c(C2CC(c3ccc(Cl)cc3)=NN2c2cc(Cl)cc(Cl)c2)[nH]1 (stereo not given)	40.8%	76.5%	88.4%	80.3%	43.3%	41.2%	74.3%	79.8%	94.8%	93.6%
COc1cc(-c2csc(NC(=O)Nc3ccc(Cl)cc3)n2)cc(OC)c1OC	36.3%	9.22% (active)	61.3%	45.5%	23.4%	51.2%	18%	48.8%	22.9%	21.1%
CNc1cccc2c1C(=O)c1cccc(N)c1C2=O	40.1%	26.2%	87.4%	85.9%	60.9%	56.1%	88.5%	85.7%	80.5%	11.3%
COC(=O)CCc1cc(O)c2c(c1)[C@@H](C(=O)OC)[C@H](c1ccc(O)c(O)c1)O2	95%	26.2%	66.8%	78.8%	88.5%	74.1%	84.7%	74.5%	85.6%	32.5%
COc1cccc(NC(=O)Nc2ccc(Oc3ncnc4[nH]c(C)c(C)c34)cc2)c1	91.9%	83.7%	114%	97.1%	109%	81.3%	91.7%	64.6%	97.7%	100%
CCOc1ccc(C2N(c3cc(OC)c(OC)c(OC)c3)C(=O)C2(F)F)cc1 (stereo not given)	30.1%	8.49% (active)	63.1%	46.1%	54.2%	52.4%	56.3%	10.8%	58.7%	27.5%
O=C(O)C(C(=O)O)c1cccc2ccccc12	105%	93.8%	107%	108%	107%	98%	101%	94.5%	88.1%	101%
S=C(Nc1ccc(Cl)cc1)c1ccccn1	105%	90%	85.2%	93.1%	97.8%	96.5%	91.4%	102%	91.1%	103%
C=C1C(=O)O[C@H]2[C@H]1CC/C(C=Nc1c(N)cc(F)cc1Br)=C\CC[C@@]1(C)O[C@@H]21	55.2%	20.3%	99.5%	65.1%	66.3%	83.1%	99.7%	86.9%	81.9%	66.2%
C#Cc1ccccc1NC(=O)c1sc2nc3c(cc2c1N)CCCCCC3	50%	74.5%	8.8% (active)	5.3% (active)	92.9%	48.5%	75.7%	62.2%	96%	56.5%
O=C(CCCC(=O)Nc1ccc(-n2nnc3cc(Cl)c(Cl)cc32)cc1)Nc1ccc(-n2nnc3cc(Cl)c(Cl)cc32)cc1	33.6%	54.8%	48.2%	49.9%	48.1%	60.8%	53.1%	56.7%	66.5%	68%
COc1ccc(/C=C/C(=O)c2ccc(NC(=O)CSc3nnc(-c4ccc(OC)c(OC)c4)n3-c3ccccc3)cc2)cc1	40.8%	8.42% (active)	-75% (active)	1.36% (active)	94.4%	80.6%	91.4%	87.5%	90%	36.2%
COc1cc(C2=NN(C=O)C(c3cccc(Nc4ccnc5cc(C(F)(F)F)ccc45)c3)C2)cc(OC)c1OC (stereo not given)	40%	37.8%	86.3%	58.1%	72.4%	46.6%	65.2%	77%	81.2%	15.4%
C=C1C(=O)O[C@H]2[C@H]1CC/C(COC(=O)CCCCCCC(=O)OC/C1=C/CC[C@@]3(C)O[C@H]3[C@H]3OC(=O)C(=C)[C@@H]3CC1)=C\CC[C@@]1(C)O[C@@H]21	40.4%	2.63% (active)	-2.86% (active)	-1.66% (active)	-72.8% (active)	54.2%	94.9%	21.1%	70.7%	30.6%
CN(C)C(CNc1oc(-c2cccc3ccccc23)nc1C#N)c1ccco1 (stereo not given)	98.7%	74.5%	98%	107%	99.3%	91.4%	90.1%	102%	98.5%	91.9%
Cc1c(Cl)cccc1NC(=O)c1sc2nc3c(cc2c1N)CCCCCC3	9.29% (active)	9.93% (active)	58%	34.2%	12.2%	35.7%	24.6%	0.159% (active)	59.6%	8.66% (active)
CC(C)(C)CC(C)(C)Cc1ccc(OCCOCC[N+](C)(C)Cc2ccccc2)cc1	53.4%	9.56% (active)	-40.2% (active)	-26.7% (active)	16.5%	20.7%	73.5%	30.9%	2.66% (active)	7.33% (active)
CCc1n(Cc2ccc3ccccc3c2)c2ccccc2[n+]1Cc1ccc2ccccc2c1	67.7%	35.3%	54.1%	60.3%	94.1%	64.7%	93.3%	68.8%	59%	48.7%
COc1ccc([C@H]2[C@@H](F)C(=O)N2c2cc(OC)c(OC)c(OC)c2)cc1F	9.46% (active)	9.45% (active)	74%	19.6%	28.8%	33.1%	18.6%	4.17% (active)	38.7%	1.91% (active)
Cc1cccc(C)c1NCc1nnc(-c2ccco2)o1	99.9%	100%	85.2%	79.7%	102%	93.5%	92.4%	97.7%	98.7%	99%
